The values that follow come from PubChem BioAssay (NCATS).

Where “and” joins values, the source holds several entries; their conditions need not be identical. Equal values may be shown once. Results filed as inconclusive are left out. Calls of active or inactive are those of the source. Unless noted, calls come from the whole dose curve; as a rule, active = well fitted curve in the direction sought with a large enough effect; inconclusive = small, poorly fitted or top-dose-only effect, or another doubt; inactive = no such curve, though single readings can be large; an effect the other way counts as inactive or inconclusive.

A short description of assay [1]: Cell Viability - Jurkat (AID 426;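 active = dose-dependent loss of cell ATP signal giving a full or clear fitted curve, ranked by lower potency value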;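 note: potency is the fitted concentration of half-maximal effect; cells exposed to compound for 40 hours at 37 °C before ATP read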). The conditions noted are these: qHTS. The method, boiled down: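 Cytotoxicity was scored as loss of cellular ATP, measured by luciferase-based luminescence, in Jurkat clone E6-1 cells after 40 h compound treatment; tamoxifen and doxorubicin served as positive controls.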
(In general: In qHTS, concentration-response curves come from the screen itself.)

The nature of assay [2]: Cell Viability - Hek293 (AID 427;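 active = compounds whose dose-response curve shows a full or clear partial loss of cell viability, called from curve shape rather than a numeric limit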;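 note: potency is the fitted concentration of half-maximal effect; cells exposed to compound for 40 hours at 37 °C before reading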). The conditions noted are these: qHTS. The method, boiled down: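 Luminescent ATP read-out (CellTiter-Glo, 20 min RT) after 40 hr compound exposure at 37 °C in complete medium. Signal normalized to DMSO (basal) and 100 uM tamoxifen (100% inhibition); concentration-response fitted with the standard Hill equation to give AC50.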
The nature of assay [3]: Cell Viability - SH-SY5Y (AID 544).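 Note: cells exposed to compound for 40 hours; 0% = DMSO alone and -100% = 100 µM tamoxifen; nearly all actives have a fitted effect of over 55% in size.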 The conditions noted are these: SH-SY5Y neuroblastoma cell viability; viability change, negative = cytotoxic: at 92.2 µM (top of the series). Put shortly:
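Quantitative HTS in SH-SY5Y neuroblastoma cells, 40 hr treatment at 37 °C, ATP content by luciferase luminescence; AC50 from Hill fits.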

Assay [4] can be described thus: Cell Viability - Mesenchymal (AID 546).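 Note: cells exposed to compound for 40 hours before reading; 0% = DMSO only and -100% = 100 µM tamoxifen.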 The conditions noted are these: mesenchymal cells viability, qHTS; series mostly up to 91.7 µM. Put shortly:
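CellTiter-Glo luminescence (intracellular ATP, 20 min room temperature) after 40 hr compound exposure at 37 °C of 1000 glomerulus-derived human kidney mesenchymal cells/well; AC50 values obtained by fitting qHTS concentration-response data to the Hill equation.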

Assay [5] deals with Cytochrome P450 3A4 (Homo sapiens) (UniProt P08684). Kind of assay: qHTS Assay for Inhibitors and Substrates of Cytochrome P450 3A4 (AID 884). Note: nearly all actives have a fitted effect of over 50% in size. Note: potency is the fitted concentration of half-maximal effect. The conditions noted are these: recombinant CYP3A4, Luciferin-PPXE luminescence; series mostly up to 57.1 µM. Put shortly: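 Luminescent readout of luciferin produced by CYP3A4 (20 nM) dealkylation of Luciferin-PPXE, 25 uM (its KM). NADPH-driven reaction ran 60 min at RT after 10 min compound preincubation; data scaled to 57 uM ketoconazole as 100% inhibition.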

Assay [6] is described as follows: Cell Viability - LYMP2-019 (AID 973). Note: nearly all actives have a fitted effect of over 55% in size. Note: potency is the fitted concentration of half-maximal effect. The conditions noted are these: LYMP2-019 lymphoblastoid cell line viability; series mostly up to 92.2 µM. Put shortly: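 AC50 values come from Hill-equation modelling of qHTS concentration-response curves, where viability is measured as luciferase-based ATP luminescence in the lymphoblastoid line after 24 hr compound exposure in complete culture medium.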

Assay [7] in a line: Cell Viability - LYMP2-024 (AID 988).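 Note: cells exposed to compound for 24 hr at 37 °C; nearly all actives have a fitted effect of over 60% in size.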 Note: potency is the fitted concentration of half-maximal effect. The conditions noted are these: LYMP2-024 lymphoblastoid cell viability; series mostly up to 92.2 µM. Put shortly: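 Cells at 2500 per well received compound for 24 hr after a 5 hr settling period. Viability was scored by CellTiter-Glo luminescence, with AC50 from Hill fits.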
The nature of assay [8]: Cell Viability - LYMP2-026 (AID 989). Note: nearly all actives have a fitted effect of over 50% in size. Note: potency is the fitted concentration of half-maximal effect. The conditions noted are these: LYMP2-026 lymphoblastoid cell viability, qHTS; series mostly up to 92.2 µM. Put shortly:
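Acute toxicity screen in complete culture medium, with 24 hr compound exposure at 37 C. Viability read as cellular ATP via luciferase reaction, with tetraoctylammonium bromide (6.4pM to 92 uM) as positive control.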

Assay [9] is described as follows: Cell Viability - LYMP1-002 - Assay at 40 hr (AID 994).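 Note: 0% = DMSO only and full inhibition = 92 µM tetraoctylammonium bromide; nearly all actives have a fitted effect of over 60% in size.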 The conditions noted are these: LYMP1-002 lymphoblastoid cell viability; series mostly up to 92.2 µM. Put shortly: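 Concentration-dependent ATP loss after 40 hr treatment at 37 C defined toxicity; AC50 values were obtained by fitting the standard Hill equation.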
Assay [10] addresses Peroxisome proliferator-activated receptor gamma (Homo sapiens) (UniProt P37231). Kind of assay: qHTS assay for small molecule agonists of peroxisome proliferator-activated receptor gamma signaling (AID 588536; active = well fitted curve in the direction sought with a large enough effect in the signal ratio, with a control signal flat, not every such curve was filed as active; the % refers to the signal ratio;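 note: 0% = DMSO basal wells and 100% = rosiglitazone at 2 µM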). The conditions noted are these: HEK293 PPARg-UAS-bla, beta-lactamase ratio, 16 h, percent of rosiglitazone response, DMSO as zero; series mostly up to 76.7 µM. The method, boiled down: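 Compound treatment: 16 h, 37 C, HEK293 GeneBLAzer cells. Detection: CCF4, 2 h RT. Values: Hill-fit EC50, efficacy as % of 2 uM rosiglitazone.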

Assay [11] is described as follows: qHTS assay for small molecule agonists of retinoid X receptor alpha signaling (AID 588544; calls by dose curve). The conditions noted are these: HEK293T RXRa-UAS-bla, beta-lactamase reporter, 18 h; 530 nm emission.
Assay [12] concerns the target Retinoic acid receptor RXR-alpha (Homo sapiens) (UniProt P19793). The assay is described as above. The conditions noted are these: HEK293T RXRa-UAS-bla, beta-lactamase reporter, 18 h; series mostly up to 76.7 µM.
Assay [13] concerns the target Thyroid hormone receptor beta (Homo sapiens) (UniProt P10828). Kind of assay: qHTS assay for small molecule agonists of thyroid hormone receptor beta signaling (AID 588545; calls by dose curve). The conditions noted are these: TR-UAS-bla GripTite HEK 293, beta-lactamase ratio, agonist mode, 18 h; series mostly up to 76.7 µM. The method, boiled down:
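In this cell-based screen, titrated compounds act on HEK 293 cells held in medium with 2% charcoal/dextran FBS, NEAA and pyruvate for 18 hrs at 37 C. Responses are expressed relative to T3 (10 nM) as 100% and basal DMSO as 0%.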

Assay [14] is described as follows: qHTS assay for small molecule antagonists of retinoid X receptor alpha signaling (AID 588546).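 Note: cells stimulated with 9-cis-retinoic acid as agonist; % is set by controls: 0 for no effect and ±100 for the full control effect.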 The conditions noted are these: HEK293T RXRa-UAS-bla, beta-lactamase ratio, antagonist mode; measured here: W530 green channel, cytotoxicity proxy. The method, boiled down:
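Beta-lactamase reporter inhibition, read as CCF4 fluorescence ratio (ex 405, em 460/530 nm) after 2 h at RT. HEK293T UAS-bla cells, 2500/well, were stimulated with 9-cis-RA at 500 or 100 nM final alongside test compound for 18 h at 37 C.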

Assay [15] concerns the target Tumor necrosis factor (Homo sapiens) (UniProt P01375). Kind of assay: qHTS assay to identify small molecules that stimulate Tumor Necrosis Factor-alpha (TNF-alpha) secretion (AID 651757; active = well fitted curve in the direction sought with a large enough effect in the signal ratio; the % refers to the signal ratio; note: 0% is about no effect). The conditions noted are these: Human cells, HTRF 665/615 ratio; series mostly up to 92.2 µM. The method, boiled down:
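Using 3000 THP-1 cells per well, compounds and controls were applied for 17 hrs at 37 C. Detection followed with two labeled anti-TNF-alpha antibodies (cryptate donor, XL665 acceptor) for 3 hr at room temperature, measured by TR-FRET.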

Assay [16] concerns the target Nuclear receptor subfamily 1 group I member 2 (Rattus norvegicus) (UniProt Q9R1A7). Kind of assay: qHTS assay for small molecule activators of the rat pregnane X receptor (rPXR) signaling pathway (AID 651751; call rule not given here; note: 0% is about no effect). The conditions noted are these: rPXR reporter cells, luciferase (One-Glo), 24 h.
Assay [17] is described as follows: MultiTox-Fluor Cytotoxicity Assay - LYMP1-002 - Dead Cells (AID 960).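 Note: 0% = DMSO and 100% = tetraoctylammonium bromide; nearly all actives have a fitted effect of over 60% in size.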 The conditions noted are these: LYMP1-002 lymphoblastoid cells, dead-cell protease fluorescence; series mostly up to 46.1 µM. The method, boiled down:
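Concentration-dependent increases in membrane-leaked protease activity are quantified in LYMP1-002 cells after 16 hr treatment; values are normalized against DMSO and tetraoctylammonium bromide (15 uM) controls and AC50 derived by Hill modeling.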

Assay [18] can be described thus: Cell Viability - LYMP2-005 (AID 967). Note: potency is the fitted concentration of half-maximal effect. The conditions noted are these: LYMP2-005 lymphoblastoid cell viability; series mostly up to 92.2 µM. Put shortly: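 Human lymphoblastoid LYMP2-005 cells, 2,500 per well in complete medium, rested 5 h at 37C then compound-treated 24 h at 37C. Intracellular ATP read by CellTiter-Glo luminescence after 30 min at room temperature; AC50 from Hill-equation fits of concentration-response data.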

Assay [19] in a line: Cell Viability - LYMP2-010 (AID 981).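 Note: cells exposed to compound for 24 hours at 37 °C; nearly all actives have a fitted effect of over 55% in size.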 Note: potency is the fitted concentration of half-maximal effect. The conditions noted are these: LYMP2-010 lymphoblastoid cell viability, qHTS; series mostly up to 92.2 µM. Put shortly: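 This 24 hr viability screen uses LYMP2-010 lymphoblastoid cells, quantifies ATP via luciferase luminescence, and derives AC50 from Hill fits of qHTS concentration-response data.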
Assay [20] can be described thus: qHTS assay for small molecule antagonists of the retinoid-related orphan receptor gamma (ROR-gamma) signaling pathway - cell viability counter screen (AID 720652; active = well fitted curve in the direction sought with a large enough effect in the repeat runs; an effect the other way counts as inactive or inconclusive;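 note: CHO reporter cells with doxycycline-induced ROR-gamma expression; compound exposure lasted 16 hr before ATP read; % is set by controls: 0 for no effect and ±100 for the full control effect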). The conditions noted are these: RORgamma reporter cell line viability counter screen; series mostly up to 92.2 µM. The method, boiled down: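 ATP-based viability readout in the ROR-gamma reporter CHO cells after 16 hr compound exposure under doxycycline induction.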

Cytochrome P450 3A4 (Homo sapiens), sequence (P08684 whole entry, looked up): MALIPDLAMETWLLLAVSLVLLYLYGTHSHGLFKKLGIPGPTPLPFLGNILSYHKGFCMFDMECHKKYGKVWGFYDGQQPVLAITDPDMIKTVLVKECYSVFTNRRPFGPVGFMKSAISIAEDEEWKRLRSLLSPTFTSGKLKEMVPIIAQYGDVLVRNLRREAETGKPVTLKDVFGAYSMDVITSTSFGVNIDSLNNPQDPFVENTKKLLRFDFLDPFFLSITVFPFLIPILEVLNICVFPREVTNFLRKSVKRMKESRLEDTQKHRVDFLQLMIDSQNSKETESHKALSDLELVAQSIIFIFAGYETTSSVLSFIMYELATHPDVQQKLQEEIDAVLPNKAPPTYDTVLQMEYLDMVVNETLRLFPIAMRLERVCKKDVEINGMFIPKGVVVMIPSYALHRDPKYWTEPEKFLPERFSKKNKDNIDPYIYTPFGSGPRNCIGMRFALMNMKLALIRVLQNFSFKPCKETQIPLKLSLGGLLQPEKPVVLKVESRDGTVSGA
Retinoic acid receptor RXR-alpha (Homo sapiens), sequence (P19793 whole entry, looked up): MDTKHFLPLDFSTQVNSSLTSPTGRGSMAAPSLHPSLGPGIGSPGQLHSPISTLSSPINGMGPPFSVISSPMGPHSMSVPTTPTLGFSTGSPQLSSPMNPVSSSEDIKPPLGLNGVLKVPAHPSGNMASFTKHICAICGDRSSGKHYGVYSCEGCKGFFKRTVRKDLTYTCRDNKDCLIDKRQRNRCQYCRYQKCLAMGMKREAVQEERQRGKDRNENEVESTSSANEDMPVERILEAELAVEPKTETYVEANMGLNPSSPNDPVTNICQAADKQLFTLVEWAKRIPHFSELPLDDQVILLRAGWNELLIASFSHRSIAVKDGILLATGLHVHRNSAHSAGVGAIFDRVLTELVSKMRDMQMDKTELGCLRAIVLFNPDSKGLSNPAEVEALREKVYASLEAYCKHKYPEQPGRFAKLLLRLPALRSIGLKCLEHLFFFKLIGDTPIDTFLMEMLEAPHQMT
Nuclear receptor subfamily 1 group I member 2 (Rattus norvegicus), sequence (Q9R1A7 whole entry, looked up): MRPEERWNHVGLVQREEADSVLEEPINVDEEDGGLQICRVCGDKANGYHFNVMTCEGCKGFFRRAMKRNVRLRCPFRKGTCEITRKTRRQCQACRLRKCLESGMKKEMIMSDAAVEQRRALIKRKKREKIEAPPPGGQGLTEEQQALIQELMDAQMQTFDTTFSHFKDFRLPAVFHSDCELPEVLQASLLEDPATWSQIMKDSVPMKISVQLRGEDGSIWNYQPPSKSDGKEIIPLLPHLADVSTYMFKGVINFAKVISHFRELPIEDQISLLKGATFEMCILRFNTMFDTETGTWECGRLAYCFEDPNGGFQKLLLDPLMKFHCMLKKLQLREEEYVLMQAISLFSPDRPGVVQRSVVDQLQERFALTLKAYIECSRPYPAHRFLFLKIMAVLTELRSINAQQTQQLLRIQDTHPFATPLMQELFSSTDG
Tumor necrosis factor (Homo sapiens), sequence (P01375 whole entry, looked up): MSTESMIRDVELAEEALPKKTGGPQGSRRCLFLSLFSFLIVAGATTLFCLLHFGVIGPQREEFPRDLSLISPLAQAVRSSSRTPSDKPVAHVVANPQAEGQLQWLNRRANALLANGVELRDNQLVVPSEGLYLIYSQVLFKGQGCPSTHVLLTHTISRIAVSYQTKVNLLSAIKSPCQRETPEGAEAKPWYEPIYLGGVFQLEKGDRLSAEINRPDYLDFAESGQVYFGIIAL
Thyroid hormone receptor beta (Homo sapiens), sequence (P10828 whole entry, looked up): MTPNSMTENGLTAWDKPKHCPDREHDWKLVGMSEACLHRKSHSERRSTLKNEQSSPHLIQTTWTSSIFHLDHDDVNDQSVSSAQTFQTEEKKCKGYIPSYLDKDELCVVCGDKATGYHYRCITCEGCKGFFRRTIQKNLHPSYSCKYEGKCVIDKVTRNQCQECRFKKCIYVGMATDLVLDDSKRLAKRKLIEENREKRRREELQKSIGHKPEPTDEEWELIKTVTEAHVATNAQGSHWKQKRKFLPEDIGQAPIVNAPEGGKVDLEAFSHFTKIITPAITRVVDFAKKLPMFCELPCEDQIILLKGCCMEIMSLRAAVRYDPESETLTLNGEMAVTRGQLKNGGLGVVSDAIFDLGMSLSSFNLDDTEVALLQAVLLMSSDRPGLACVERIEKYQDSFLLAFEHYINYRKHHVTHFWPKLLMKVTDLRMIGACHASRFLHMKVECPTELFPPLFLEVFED
Peroxisome proliferator-activated receptor gamma (Homo sapiens), sequence (P37231 whole entry, looked up): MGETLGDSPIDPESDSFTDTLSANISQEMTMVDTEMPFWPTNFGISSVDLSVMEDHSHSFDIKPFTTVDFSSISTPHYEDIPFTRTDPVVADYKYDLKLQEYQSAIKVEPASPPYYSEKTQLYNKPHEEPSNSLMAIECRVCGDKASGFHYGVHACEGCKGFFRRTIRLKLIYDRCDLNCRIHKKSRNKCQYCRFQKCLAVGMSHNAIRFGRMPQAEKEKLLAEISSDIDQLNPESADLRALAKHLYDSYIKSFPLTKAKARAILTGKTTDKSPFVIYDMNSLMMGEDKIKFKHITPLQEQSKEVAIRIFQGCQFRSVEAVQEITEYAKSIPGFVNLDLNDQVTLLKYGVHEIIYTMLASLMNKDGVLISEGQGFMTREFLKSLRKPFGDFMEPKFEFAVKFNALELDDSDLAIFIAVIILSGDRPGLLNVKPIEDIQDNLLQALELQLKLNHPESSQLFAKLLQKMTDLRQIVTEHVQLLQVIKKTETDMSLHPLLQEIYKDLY

Take `CCCCCc1cc(O)cc(O)c1`: the Potency in [1] was > 92 µM (inactive); in assay [2] it was > 92 µM (inactive); in [5], 12.6 µM (active). For the same compound, the Potency result in assay [3], in assay [4], in assay [6], in assay [7], in assay [8] and in assay [9] was “inactive” throughout. Further, in assay [13], the Potency result is “inactive”. The result in assay [10], in [12] and in [15] was inactive. The max response in [11] was 0.917%; in [14], -2.02%; in assay [16] it was -1.86% (inactive).

Turning to `COc1cc(-c2ccc(N)c(OC)c2)ccc1N`, the results for the Potency in assay [1], in assay [2] and in assay [5] were > 92 µM (inactive), > 92 µM (inactive) and 12.6 µM (active), respectively. Also, the Potency result in assay [3], in assay [4], in assay [17], in assay [18], in assay [6] and in assay [19] was “inactive” in each case. The Potency entry in assay [7], in [8], in [9] and in assay [13] was “inactive” each time. In addition, the outcome in assay [10] and in assay [12] was inactive. For the same compound, the max response in [11] is 8.08% and -9.67%; in [14] it was 0.0176% and -5.1%; in assay [16], 3.75% (inactive) and 3.76% (inactive) and 11% (inactive).

`CCCCC(=O)Cl`: the Potency in assay [1] and in assay [2] was > 92 µM (inactive) each time. For the same compound, the Potency result in assay [3], in assay [5], in [17], in assay [18], in [6] and in assay [7] was “inactive” throughout. Besides, the Potency result in assay [8], in [9], in assay [13] and in assay [20] was “inactive” in each case. For the same compound, the max response in assay [11] was -18.9%; in [14] it was -10.8%; in assay [16] it was 6.67% (inactive). The outcome in assay [12] and in assay [15] was inactive.

Regarding `CN1CSC(=S)N(C)C1`, the Potency was 57.6 µM (active) in assay [1]; 31.6 µM (active) in assay [18]; 31.6 µM (active) in assay [6]; 20 µM (active) in assay [19]; 12.6 µM (active) in [7]; 39.8 µM (active) in assay [8]. For the same compound, in assay [3], the viability change, negative = cytotoxic is -83% (active). The Potency entry in assay [5], in [17] and in [13] was “inactive” in each case. Further, the result in [10] and in assay [15] was inactive. Moreover, the max response in [14] is 5.73%; in assay [16] it was -10.5% (inactive) and -8.21% (inactive).

As for `Nc1cc(Cl)ccc1Cl`, the Potency in assay [2] is > 92 µM (inactive). Further, the Potency entry in assay [3], in assay [4], in [5], in assay [17], in [18] and in assay [6] was “inactive” in each case. In addition, the Potency result in assay [19], in assay [7], in assay [8], in [9], in assay [13] and in assay [20] was “inactive” in each case. The max response in assay [11] is -19.1%; in assay [14], 1.78%; in [16] it was 4.7% (inactive). Further, the call in [12] and in assay [15] was inactive.

As to `O=[N+]([O-])c1c(Cl)c(Cl)c(Cl)c(Cl)c1Cl`, in assay [1], the Potency was > 92 µM (inactive). Moreover, the Potency result in assay [3], in assay [4], in [5], in assay [18], in [6] and in [19] was “inactive” throughout. Further, the Potency result in assay [7], in [8], in assay [9] and in [13] was “inactive” throughout. For the same compound, the max response was -0.246% and 22.3% in [11]; -1.28% in [14]; -3.78% (inactive) and 1.81% (inactive) in assay [16]. In addition, the result in [12] and in assay [15] was inactive.

`CC(C)OC(=O)Cc1ccccc1`: the Potency in assay [2] is > 92 µM (inactive). In addition, the Potency result in assay [3], in assay [4], in assay [5], in assay [17], in assay [18] and in assay [6] was “inactive” in each case. Further, the Potency result in [19], in assay [7], in assay [8], in assay [9], in [13] and in [20] was “inactive” each time. In addition, the result in assay [10], in assay [12] and in [15] was inactive. For the same compound, the max response in [11] is 1.88%; in assay [14], -2.88%; in [16] it was 1.04% (inactive).
